# Laboratory results taken from publication PMC4336329 (PLoS ONE, 2015).
# Out of some 310,000 compounds screened, about 14,000 (4.5%) showed an effect of 50% or more. Effects have a minus sign here. Shown is part of a subset that was picked to be rich in strong results.
# Target: human ether-à-go-go-related gene (hERG) potassium channel (human, UniProt Q12809)
# Test: primary screen, population patch clamp on CHO cells stably expressing hERG; higher = less effect of the substance
# 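Also: peak tail current of the secondary pulse compared with the same well before compound.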
# Sequence of human ether-à-go-go-related gene (hERG) potassium channel (Q12809 whole entry, looked up): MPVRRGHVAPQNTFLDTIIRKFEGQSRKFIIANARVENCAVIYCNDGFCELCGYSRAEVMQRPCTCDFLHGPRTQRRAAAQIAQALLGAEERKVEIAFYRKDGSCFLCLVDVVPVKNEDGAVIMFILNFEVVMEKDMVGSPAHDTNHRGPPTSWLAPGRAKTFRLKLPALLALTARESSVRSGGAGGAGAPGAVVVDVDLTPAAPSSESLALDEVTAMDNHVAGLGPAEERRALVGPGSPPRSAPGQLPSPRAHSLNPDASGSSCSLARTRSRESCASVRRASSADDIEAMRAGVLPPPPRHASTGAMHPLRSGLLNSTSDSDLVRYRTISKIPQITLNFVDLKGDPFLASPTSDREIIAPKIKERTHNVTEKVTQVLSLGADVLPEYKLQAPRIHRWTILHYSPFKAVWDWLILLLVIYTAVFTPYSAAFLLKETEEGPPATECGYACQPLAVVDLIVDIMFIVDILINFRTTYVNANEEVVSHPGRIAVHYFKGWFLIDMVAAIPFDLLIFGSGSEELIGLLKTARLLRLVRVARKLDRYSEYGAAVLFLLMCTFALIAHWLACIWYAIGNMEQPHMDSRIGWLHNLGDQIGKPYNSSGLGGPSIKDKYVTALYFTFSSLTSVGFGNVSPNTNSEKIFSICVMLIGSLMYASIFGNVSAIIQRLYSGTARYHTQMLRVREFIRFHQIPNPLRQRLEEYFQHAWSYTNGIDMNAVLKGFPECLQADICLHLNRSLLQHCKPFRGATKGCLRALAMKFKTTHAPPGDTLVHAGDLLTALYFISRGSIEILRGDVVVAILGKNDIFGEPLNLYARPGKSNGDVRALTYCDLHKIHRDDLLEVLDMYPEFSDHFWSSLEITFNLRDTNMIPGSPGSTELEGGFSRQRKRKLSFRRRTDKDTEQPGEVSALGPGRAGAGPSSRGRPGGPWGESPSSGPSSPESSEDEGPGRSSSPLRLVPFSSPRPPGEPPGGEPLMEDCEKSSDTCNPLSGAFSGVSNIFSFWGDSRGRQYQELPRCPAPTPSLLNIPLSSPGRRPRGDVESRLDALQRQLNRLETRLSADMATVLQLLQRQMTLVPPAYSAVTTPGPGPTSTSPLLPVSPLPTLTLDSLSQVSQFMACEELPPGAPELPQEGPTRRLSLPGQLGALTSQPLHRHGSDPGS
row,Structure (SMILES),"hERG current change (%, negative = inhibition) at 10uM [%]"
1,CC(C)c1ccc(S(=O)(=O)c2cn(Cc3ccc(F)cc3)c3cc4c(cc3c2=O)OCO4)cc1,-1
2,Cc1cc(C)c2cc(CN(Cc3cccnc3)C(=O)c3ccc(F)cc3)c(Cl)nc2c1,-64.7
3,N=c1c(C(=O)NC2CCCCC2)cc2c(=O)n3ccccc3nc2n1Cc1ccco1,-77
4,CCOCCCNC(=O)c1cc(Sc2ccc(C)cc2)nc2ccccc12,-19.3
5,Cc1ccc(CNC(=O)COC(=O)c2ccc(Cl)c(N)c2)cc1,-3.37
6,CCn1cc(C(=O)OCC(=O)N(C)Cc2ccccc2)c(=O)c2ccc(C)nc21,-11.1
7,COc1ccc(N2CCN(C(=O)c3ccc(NS(=O)(=O)c4ccc(F)c(F)c4)cc3)CC2)cc1,-44.3
8,COc1ccc(-c2nnc(N3CCOCC3)c3ccccc23)cc1,-2.78
9,Cl.c1ccc(Nc2c3c(nc4ccccc24)CCC3)cc1,-76.2
10,CCOC(=O)C1CCN(CC(C)(C)NS(=O)(=O)c2ccc(Cl)cc2)CC1,-1.75
11,Cc1ccccc1C(=O)NC(=S)Nc1ccc2[nH]c(=O)[nH]c2c1,23.1
12,COc1cccc(CNCC(O)(c2ccc(Cl)cc2)c2ccc(Cl)cc2)c1,-12.2
13,COC(=O)c1ccc(/C=C/C(=O)O)cc1,11.9
14,CN1CCN(CCCNC(=O)CCN2C(=O)COc3ccccc32)CC1,0.334
15,CCn1c(=O)c(C(=O)CN2CCc3ccccc32)c(N)n(Cc2ccccc2)c1=O,19
16,O=C(O)c1cc(C(F)(F)F)nc2ccccc12,3.92
17,O=C(C[n+]1ccccc1)c1ccc(Cl)cc1.[I-],10
18,N=C1/C(=C\c2ccc(-c3cccc(C(=O)O)c3)o2)C(=O)N=C2SC=C(c3ccccc3)N12,0.469
19,CCC(=O)c1cc(F)c(N2CCN(C(=O)Cc3ccccc3)CC2)cc1C,-58.9
20,CC(=O)c1ccc(OCCOc2ccc(C#N)cc2)cc1,-49.4
21,COc1ccc(-c2nc(SCC(=O)N3CCOCC3)n[nH]2)cc1,-4.25
22,O=C(NCc1ccccc1Cl)C1CCN(S(=O)(=O)N2CCCC2)CC1,12.5
23,COc1cc(CNCCO)cc(Br)c1OCc1ccccc1Cl.Cl,-3.45
24,CCOC(=O)c1c(C)sc2c1N(C(=O)CCl)c1cc(Cl)ccc1S2,-3.3

row,Structure (SMILES),"hERG current change (%, negative = inhibition) at 10uM [%]"
1,O=C(NC1CCN(Cc2ccc(Cl)c(Cl)c2)CC1)c1ccccc1,-18.3
2,CCOC(=O)C1=C(COC(=O)CCOc2ccccc2C)NC(=O)NC1C (stereo not drawn),-28.4
3,CCCOc1ccccc1C(=O)N1CCNC(=O)C1CC(=O)OC(C)C (stereo not drawn),0.716
4,CC(C)NCCOCCOc1ccc(Cl)cc1Br.O=C(O)C(=O)O,-32.2
5,COc1cc(/C=N/NC(=O)c2cc(C)n(-c3ccc(F)cc3)c2C)cc(OC)c1O,-13.4
6,Cc1sc(NC(=O)Cc2ccc3c(c2)OCO3)nc1-c1ccc2c(c1)CCN2C(=O)c1ccccc1F,-0.586
7,c1ccc2[nH]c(NCCCN3CCOCC3)nc2c1,-6.61
8,O=C(Nc1cnn(Cc2ccccc2)c1)c1nc2ncccn2n1,6.14
9,O=C(CCCN1C(=O)c2ccccc2C1=O)NCCCN1CCOCC1,20.3
10,CCn1cc(CNC(=O)C2CCC(=O)N(Cc3ccccc3F)C2)cn1 (stereo not drawn),8.25
11,Cc1cc(C)n2c(-c3ccccc3Cl)nnc2n1,-14.8
12,COc1ccc(C(=O)C2CCN(CC(=O)Nc3cc(C)cc(C)c3)CC2)cc1,-65.2
13,COc1ccc(C(=O)N/C(=C\c2cccc3ccccc23)C(=O)N2CCN(C)CC2)cc1OC,-50.6
14,CC(=O)/C(C[N+]1(C)CCCCC1)=N\O.[I-],16.4
15,O=C(NC1CCCC1)C(c1ccncc1)N(Cc1ccccc1)C(=O)c1ccc(-c2ccccc2)[nH]1 (stereo not drawn),-4.27
16,CC(OC(=O)c1nn(C)c(=O)c2ccccc12)C(=O)Nc1ccc(S(N)(=O)=O)cc1 (stereo not drawn),11.6
17,O=C(Nc1ccc(N2CCOCC2)c(Cl)c1)c1ccc(F)cc1,-3.11
18,CCCc1nc2sc3ccccc3c(=O)c2c(=O)n1CCOC,9.8
19,S=c1[nH]nc(Cc2sc(-c3ccccc3)nc2-c2ccccc2)o1,21.6
20,CN(C)CCCN(Cc1ccccc1)C(=S)Nc1ccc(OC(F)F)cc1,-70.3
21,COc1ccc(C(=O)C2CCCN(Cc3cc(C)c(O)c(C)c3)C2)c(OC)c1 (stereo not drawn),-61
22,c1ccc(Nc2nc(N3CCNCC3)nc(N3CCOCC3)n2)cc1,-43
23,CCN(CC(=O)Nc1cccc(S(N)(=O)=O)c1)Cc1nc2ccccc2c(=O)[nH]1,3.49
24,CCOC(=O)CNC(=O)c1sc(NC(=O)c2cccc(F)c2)nc1C,-0.522
